Shown is part of a subset that was picked to be rich in hits.
Pf Dd2 inh: inhibitors of Plasmodium falciparum Dd2 growth | P. falciparum Dd2 growth, SYBR Green, 72 h | Potency, µM (highest dose often 28.9 µM), actives largely listed as inhibitors | hit rate 4.3% among 120,000 | AID 1347417; active means well fitted inhibition curve with a large enough effect; further: nearly all actives have a fitted effect of over 65% in size
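Readout: SYBR Green fluorescence, 485 nm excitation, 535 nm emission, after ~16 h lysis at 37C. Before that, Dd2-infected red cells (2.5% hematocrit) grew 72 h with compound, 29 uM top final concentration.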
Large screens that a line does not name were inactive.

O=C1NCCCCCN(Cc2ccccn2)[C@H]2CCC[C@@H]12	none
O=C(NCc1cccnc1)[C@@H]1C[C@@H](c2ccc(F)cc2)N(CCOc2ccccc2)C1	Pf Dd2 inh 8.91µM
COc1ccc(N2CC(C(=O)N3CCN(Cc4ccccc4)CC3)NC2=O)cc1 (centres undefined)	none
O=C(N[C@@H]1CCOC[C@H]1OCC1CCC1)c1ccc(-n2cnnc2)cc1	none
CCC(=O)N1CCN(c2nc3c(s2)CC(C(=O)N2CCC(C)CC2)CC3)CC1 (centres undefined)	none
Cc1ccc(-n2c(/C=C/c3cccs3)nc3ccccc3c2=O)cc1C	Pf Dd2 inh 8.9µM
COc1ccc(NC(=O)Cc2ccc(N(Cc3ccc(C)cc3)C(=O)c3ccco3)cc2)cc1	Pf Dd2 inh 4.5µM
Fc1cccc(-c2nnn3c2nc(NCc2ccc4c(c2)OCO4)c2ccccc23)c1	none
CC(C)(C)C1CCC2(CC1)NC(=O)N(CC(=O)Nc1ccc3c(c1)OCCO3)C2=O (centres undefined)	Pf Dd2 inh 7.94µM
COc1ccc(-c2ccc3ncc(Nc4ccccc4C)n3n2)cn1	Pf Dd2 inh 5.62µM
CC(=O)N1CCc2c(sc3c2c(=O)n(-c2ccccc2C)c(=O)n3CC(=O)c2ccccc2)C1	none
COCC1(CNC(=O)c2cccc(OC)c2)C[C@@H](O)[C@@H](O)C1 (some centres undefined)	none
O=C1CCN(S(=O)(=O)c2ccccc2)CCCN(C(=O)C2CC2)CCN1	none
O=C(COc1ccc(F)cc1)Nc1cccc(-c2nnc3n2CCCC3)c1	Pf Dd2 inh 8.9µM
O=C(CCCc1cn[nH]c1)N1CCCC(CCc2c(F)cccc2F)C1 (centres undefined)	none
Clc1ccccc1-c1nc(Nc2ccccc2)nc2ccc(Br)cc12	none
COc1cc(F)cc(-c2ccc(COc3ccc4c(cnn4CCC(=O)O)c3)cc2)c1	none
CCCc1cc(=O)oc2c3c(ccc12)OCN(Cc1ccccc1OC)C3	Pf Dd2 inh 3.2µM
Cc1ncoc1C(=O)N1CCC2(CCCN(CC3CCCCC3)C2=O)C1 (centres undefined)	none
Cc1ccc(-n2nc(C)c(C(=O)NCCCN3CCN(c4ccc(F)cc4)CC3)c2-n2cccc2)cc1	none
COc1ccc(OC)c(C2CC(=O)c3c([nH]c(C(=O)OC4CCC(C)CC4)c3C)C2)c1 (centres undefined)	Pf Dd2 inh 10µM
O=C(CN1C(=O)NC2(CCOCC2)C1=O)Nc1ccc2c(c1)OCCO2	none
O=C(c1cc(F)ccc1Cl)N1CCC(Cc2nc(-c3ccccc3)no2)CC1	none
COc1ccc2[nH]c3c(c2c1)CCNC31CCN(C(=O)C2CCCO2)CC1 (centres undefined)	none
O=C(Nc1cccc(-c2ccco2)c1)C1CCN(Cc2ccc(CO)o2)CC1	none
Cc1n[nH]c(C)c1CCCN(C)c1cc(C2CC(N)C2)nc(N)n1 (centres undefined)	none
CCN1CCC(N2CCC3(CC2)CN(c2ccncn2)CC3CO)CC1 (centres undefined)	none
O=C1CC(c2ccccc2)N(C(=O)c2ccsc2)CCCCCN1 (centres undefined)	none
COc1ccc(CN2C(=O)CO[C@H](c3ccc(NC(=O)NC(C)(C)C)cc3)[C@H]2CO)cc1	none
CC(=O)N1CCc2c(sc3c2c(=O)n(-c2ccccc2)c(=O)n3CC(=O)c2ccccc2)C1	none
CCCNC(=O)Cc1ccc(N(Cc2ccc(OC)cc2)C(=O)c2ccco2)cc1	none
Cc1ccc(C2Cn3nnc(C(=O)N4CCN(C(=O)c5cccc(F)c5)CC4)c3CO2)cc1 (centres undefined)	none
CC(C)C1CN(C(=O)CN2CCCCC2=O)CCCN1Cc1ccc(F)cc1 (centres undefined)	none
NCCCC(=O)N1CCCC2(Cc3ccccc3CN2C(=O)c2ccccc2)C1 (centres undefined)	none
O=C(c1ccc(C(F)(F)F)cc1)N1CCCC2(CC(c3cccc(C(F)(F)F)c3)=NO2)C1 (centres undefined)	none
c1ccc(NCCn2cc(C3CCCNC3)nn2)cc1 (centres undefined)	none
CNC(=O)CCn1ncc2cc(OCc3ccccc3-c3cc(F)ccc3C)ccc21	Pf Dd2 inh 3.16µM
COc1ccc(N2CC3CCC(C2)N3Cc2ccc(-c3ccccc3)cc2)cc1	none
O=C(CSc1nc2c([nH]c3ccccc32)c(=O)n1-c1ccccc1F)Nc1ccccc1C(F)(F)F	Pf Dd2 inh 10µM
COc1ccc(/C=C/CN2CCC(CCC(=O)Nc3ccccc3Cl)CC2)cc1	none
COCCO[C@H]1C(=O)N(C2CCN(C(=O)c3ccc4cc[nH]c4c3)CC2)[C@H]1c1ccncc1	none
Cc1ccc(NC(=O)c2ccc3c(c2)N(C)C2CCCCN2C3=O)cc1F (centres undefined)	none
CC(C)NC(=O)N[C@H]1C[C@H]2C(=O)NC[C@@H](CCC(=O)N3CCN(c4ccccn4)CC3)N2C1	none
CCOc1ccccc1CN1CCCCCNC(=O)CC1c1ccccc1 (centres undefined)	Pf Dd2 inh 7.9µM
CCN(CC)c1ncccc1CNC(=O)COC	none
O=C(Cc1ccccc1Cl)Nc1cccc(-c2nnc3n2CCCC3)c1	Pf Dd2 inh 7.1µM
CN1Cc2cccn2CC1CNC(=O)c1nn(C)c2ccccc12 (centres undefined)	none
COc1ccc(C(=O)N2CCC3(C2)C(=NC2CCCCC2)NC(=O)N3c2cccc(OC)c2)cc1 (centres undefined)	none
COC(=O)c1ccc2nc(CO[C@H]3CN(Cc4cccnc4)C[C@H]3F)[nH]c2c1	none
COCCn1c(CN2C(=O)COc3ccccc32)nnc1C1CC(N)C1 (centres undefined)	none
Cc1ccccc1CCC1CCCN(C(=O)CCc2cnccn2)C1 (centres undefined)	none
Cn1nc(C2CCN([S+](=O)([O-])c3cccc(C(F)(F)F)c3)CC2)[nH]c1=O	none
CN(CC(=O)N1CCc2c(c(-c3nncn3Cc3ccccc3)nn2C)C1)S(=O)(=O)c1cnc[nH]1	none
COc1ccc(NC(=O)c2ccc(CN3C(=O)NC4(CCOCC4)C3=O)cc2)cc1OC	none
COCCN1C(=O)c2ccccc2C(C(=O)Nc2ccc(OC)cc2OC)C12CCCC2 (centres undefined)	none
Nc1nc(-c2cccc(CN3CCOCC3)c2)cc(N2CCCC2)n1	none
c1ccc(-c2noc(CCNC3CCC4(CCNCC4)CC3)n2)nc1	none
CCN1C(=O)C2CC3(CCN(C(=O)Cc4ccccc4)CC3)CN2C1=O (centres undefined)	none
Cc1ccc(-c2ccc3nnc(CNC(=O)COc4ccccc4)n3n2)cc1	none
O=C(NCc1cc(-c2ccccc2)n[nH]1)[C@H]1CCC[C@H](O)C1	none
CN(C)c1ccc2ncc(Nc3cc(F)cc(N4CCOCC4)c3)n2n1	Pf Dd2 inh 10µM
Cc1cccc2c1nc1n2[C@@H](CNC2CCCCC2)COC1	none
O=C(CN1C(=O)CCC1=O)N1CCCCCCn2c(nnc2-c2ccc(F)cc2)CC1	none
CC(C)n1cc(CN2CC[C@@H](c3ccc4ccccc4c3)[C@H](O)C2)cn1	Pf Dd2 inh 10µM
COc1cccc(CNC(=O)[C@@H]2C[C@@H](O)CN2C2CCN(C(=O)c3ccc(OC)cc3C)CC2)c1	none
COc1ccc(C2Cn3nnc(C(=O)NCc4ccc(SC)cc4)c3CO2)cc1 (centres undefined)	none
Cc1ccc(C)c2c(C)c(C(=O)N3CCCC(O)(CN4CCCC4)C3)[nH]c12 (centres undefined)	Pf Dd2 inh 11µM
CCOc1ccccc1CN1C(=O)C2(CCOCC2)CC1c1nnnn1C(C)(C)C (centres undefined)	none
